Compound activity: PubChem BioAssay, Broad Institute
Only a selection was taken, and hits are over-represented in it overall.
IDE exosite inh: insulin-degrading enzyme (human) exo-site inhibition; P14735; purified IDE, FL-6b probe fluorescence polarization; hits give low values; z-score at 20 µM; 6.3% of 17,000 active;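 active = z-score of -3 or lower, meaning strong loss of probe binding signal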;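 also: His-tagged human IDE residues 42-1019 made in E. coli with 30 nM FL-6b probe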
Numbers without * were called inactive.

COc1ccc(C#Cc2ccc([C@H]3[C@H](CO)N4C(=O)CN(C(=O)NC(C)C)C[C@@H]34)cc2)cc1 was read as IDE exosite inh -1.2.
Screening COCC(=O)N1CCCCN2[C@H](CO)[C@H](c3ccc(C#Cc4cccnc4)cc3)[C@H]2C1 returned IDE exosite inh 2.6.
Screening CCC(=O)N1CC2(CCN(Cc3ccc(Cl)cc3)CC2)c2c(n(C)c3cc(OC)ccc23)[C@H]1CO returned IDE exosite inh -1.17.
`CCS(=O)(=O)N1CC(=O)N2[C@H](CO)[C@@H](c3ccc(-c4ccccc4)cc3)[C@@H]2C1` gave IDE exosite inh -5.41*.
For CCCC#Cc1ccc([C@@H]2[C@@H](C#N)N(C(=O)C3CCC3)[C@@H]2CO)cc1 the results were IDE exosite inh 2.15.
Screening O=C(NC[C@@H]1N[C@@H](CO)[C@@H]1c1ccccc1)C1CC1 returned IDE exosite inh 3.8.
`CCS(=O)(=O)N1CC(=O)N2[C@H](CO)[C@@H](c3ccc(C#CCC4CCCC4)cc3)[C@H]2C1` gave IDE exosite inh 1.57.
Screening O=C1CCCc2cnnn2COCCN1 returned IDE exosite inh -0.5.
COCC(=O)N1CCCCN2[C@H](CO)[C@@H](c3ccc(-c4ccc(OC)cc4)cc3)[C@H]2C1 was read as IDE exosite inh -1.32.
Screening O=C(c1ccc2c(c1)OCO2)N1CC(=O)N2[C@H](CO)[C@H](c3ccc(C#CC4CCCC4)cc3)[C@H]2C1 returned IDE exosite inh 0.253.
`O=C(c1cccnc1)N1CC(=O)N2[C@H](C1)[C@H](c1ccc(-c3ccc(F)cc3)cc1)[C@@H]2CO` gave IDE exosite inh -1.12.
`COc1ccc(-c2ccc([C@H]3[C@H](CO)N4C(=O)CN(C(=O)C5CCOCC5)C[C@@H]34)cc2)cc1` gave IDE exosite inh -1.15.
Screening N#C[C@@H]1[C@H](c2ccc(-c3ccccc3F)cc2)[C@H](CO)N1C(=O)C1CCOCC1 returned IDE exosite inh -0.723.
Cc1cccc(-c2ccc([C@H]3[C@@H](CO)N4CCCCN(Cc5ccncc5)C[C@H]34)cc2)c1 was read as IDE exosite inh -5.92*.
For C[C@@H]1CN([C@@H](C)CO)C(=O)c2cc(NC(=O)Nc3cccc4ccccc34)ccc2O[C@@H](C)CCCCO[C@@H]1CN(C)Cc1ccc(C(F)(F)F)cc1 the results were IDE exosite inh 0.989.
`CCC(=O)N1[C@@H]2c3cccc(=O)n3C[C@H]1[C@H](CO)[C@H]2C(=O)NC1Cc2ccccc2C1` gave IDE exosite inh -0.277.
For CC(C)C#Cc1ccc([C@H]2[C@H](CO)N3C(=O)CN(C(=O)Cc4cccnc4)C[C@@H]23)cc1 the results were IDE exosite inh 3.76.
`COc1cccc(C#Cc2ccc([C@H]3[C@@H](CO)N(C(=O)C4CCC4)[C@H]3C#N)cc2)c1` gave IDE exosite inh 3.55.
O=C(C1CC1)N1CC(=O)N2[C@@H](CO)[C@H](c3ccc(-c4ccccc4F)cc3)[C@@H]2C1 was read as IDE exosite inh 0.709.
`OC[C@@H]1Nc2ccc(-c3cccc(F)c3)cc2[C@H]2[C@@H]1CCN2Cc1ccc(F)cc1` gave IDE exosite inh 1.02.
Screening Cc1ccccc1-c1ccc([C@H]2[C@@H](CO)N3CCCCN(CC4CC4)C[C@@H]23)cc1 returned IDE exosite inh -3.48*.
For Cc1ccc(S(=O)(=O)Nc2ccc3c(c2)CC(=O)N([C@H](C)CO)C[C@H](C)[C@@H](CN(C)S(=O)(=O)c2ccccc2)O3)cc1 the results were IDE exosite inh 1.61.
`O=C(Nc1cccc(F)c1)N1CCCCN2[C@H](CO)[C@H](c3ccc(C#Cc4cccnc4)cc3)[C@@H]2C1` gave IDE exosite inh -1.65.
OC[C@H]1[C@@H](c2ccc(C3=CCCC3)cc2)[C@@H]2CN(Cc3ccncc3)CCCCN12 was read as IDE exosite inh -0.898.
Screening O=C(c1cccnc1)N1CC(=O)N2[C@@H](CO)[C@@H](c3ccc(-c4ccccc4F)cc3)[C@@H]2C1 returned IDE exosite inh 0.484.
N#C[C@H]1[C@@H](c2ccc(C#Cc3ccccc3F)cc2)[C@@H](CO)N1C(=O)C1CCCCC1 was read as IDE exosite inh 1.69.
For Cc1cccc(-c2ccc([C@@H]3[C@@H]4CN(C(=O)CN(C)C)C[C@H]3N4)cc2)c1 the results were IDE exosite inh 0.219.
Screening O=C(Nc1ccccc1F)N1CCCCN2[C@H](CO)[C@H](c3ccc(/C=C/c4ccccc4)cc3)[C@H]2C1 returned IDE exosite inh -4.93*.
For CC(C)CC#Cc1ccc([C@H]2[C@H](CO)N3C(=O)CN(S(C)(=O)=O)C[C@@H]23)cc1 the results were IDE exosite inh 4.62.
`COc1cccc(-c2ccc([C@H]3[C@H](C#N)N(C(=O)c4ccccn4)[C@H]3CO)cc2)c1` gave IDE exosite inh -2.87.
For O=C(Cc1ccccc1)N1CC(=O)N2[C@H](CO)[C@H](c3ccc(C#Cc4ccccc4)cc3)[C@H]2C1 the results were IDE exosite inh -1.27.
For CCN1CC(=O)N2[C@H](C1)[C@H](c1ccc(-c3ccccc3F)cc1)[C@@H]2CO the results were IDE exosite inh -0.567.
`O=C(NC1CCCC1)N1CC(=O)N2[C@@H](CO)[C@H](c3ccc(-c4cccnc4)cc3)[C@@H]2C1` gave IDE exosite inh -4.94*.
For Cc1cccc(-c2ccc(C3[C@@H]4CN(Cc5ccccc5)C[C@H]3N4)cc2)c1 (stereo not given in full) the results were IDE exosite inh -5.1*.
For COCC(=O)NC[C@H]1N[C@H](CO)[C@@H]1c1ccc(C#CC2CCCCC2)cc1 the results were IDE exosite inh 1.41.
For CN(C)CC(=O)N1[C@H](C#N)[C@H](c2ccccc2-c2ccc(C(=O)N(C)C)cc2)[C@H]1CO the results were IDE exosite inh 0.605.
Screening CN(C)C(=O)c1cccc(-c2ccccc2[C@@H]2[C@H](C#N)N(C(=O)C3CCC3)[C@H]2CO)c1 returned IDE exosite inh 2.39.
Screening C/C=C/c1ccccc1[C@@H]1[C@@H](CO)N(C(=O)Cc2ccccn2)[C@H]1C#N returned IDE exosite inh -0.564.
CO[C@@H]1CN(C)C(=O)c2ccc(NC(=O)c3cc(C)on3)cc2OC[C@@H](C)N(S(=O)(=O)c2cccc(F)c2)C[C@H]1C was read as IDE exosite inh 1.92.
For O=C(NC1CCCCC1)N1CC(=O)N2[C@H](CO)[C@@H](c3ccc(-c4ccccc4)cc3)[C@H]2C1 the results were IDE exosite inh -5.2*.
For CO[C@H](CN(C)Cc1cc(F)ccc1F)[C@@H](C)CN([C@H](C)CO)S(=O)(=O)c1ccc(C)cc1 the results were IDE exosite inh 0.314.
`CN(C)C(=O)c1ccc(-c2ccc([C@H]3[C@@H](CO)N4CCCCN(S(C)(=O)=O)C[C@@H]34)cc2)cc1` gave IDE exosite inh -1.41.
`O=C(C1CC1)N1CC(=O)N2[C@H](C1)[C@@H](c1ccc(-c3ccccc3F)cc1)[C@@H]2CO` gave IDE exosite inh -8.07*.
For CO[C@H]1CN(C)C(=O)c2cc(NC(=O)NC3CCCCC3)ccc2OC[C@@H](C)N(CC2CCOCC2)C[C@@H]1C the results were IDE exosite inh 0.825.
COc1cccc(-c2ccc([C@H]3[C@@H](CO)N4CCCCN(CC5CC5)C[C@H]34)cc2)c1 was read as IDE exosite inh -5.14*.
`COCC(=O)N(C[C@@H]1N[C@@H](CO)[C@H]1c1ccc(C2=CCCCC2)cc1)C(C)C` gave IDE exosite inh 3.01.
